Measurements as given in PubChem BioAssay (NCATS).
Results filed as inconclusive are left out. Where a call stands in place of a potency, no number is given. The source made the active and inactive calls. Unless noted, calls come from the whole dose curve; as a rule, active = well fitted curve in the direction sought with a large enough effect; inconclusive = small, poorly fitted or top-dose-only effect, or another doubt; inactive = no such curve, though single readings can be large; an effect the other way counts as inactive or inconclusive.

Tests used:
[1] = biological target: Cytochrome P450 3A4 (Homo sapiens) (UniProt P08684); assay: qHTS Assay for Inhibitors and Substrates of Cytochrome P450 3A4 (AID 884); note: nearly all actives have a fitted effect of over 50% in size
Sequence of Cytochrome P450 3A4 (Homo sapiens) (P08684 whole entry, looked up): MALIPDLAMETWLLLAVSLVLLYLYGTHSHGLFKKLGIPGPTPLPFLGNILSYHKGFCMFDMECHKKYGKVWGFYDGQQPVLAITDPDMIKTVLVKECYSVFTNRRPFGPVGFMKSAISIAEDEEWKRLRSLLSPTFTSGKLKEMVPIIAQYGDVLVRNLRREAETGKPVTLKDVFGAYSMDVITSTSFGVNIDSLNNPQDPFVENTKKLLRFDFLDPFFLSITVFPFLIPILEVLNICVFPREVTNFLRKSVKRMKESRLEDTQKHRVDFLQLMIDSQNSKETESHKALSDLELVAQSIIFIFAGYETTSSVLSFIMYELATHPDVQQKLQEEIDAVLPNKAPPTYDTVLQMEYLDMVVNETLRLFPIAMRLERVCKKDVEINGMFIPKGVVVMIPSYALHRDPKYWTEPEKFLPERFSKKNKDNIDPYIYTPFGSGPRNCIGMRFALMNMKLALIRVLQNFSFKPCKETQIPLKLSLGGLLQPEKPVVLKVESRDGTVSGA
In short: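 20 nM human CYP3A4 with 25 uM Luciferin-PPXE (at KM) in 200 mM KPO4, preincubated 10 min with compound; NADPH regeneration started a 60 min RT reaction. Luciferin detected by luminescence, normalized to 57 uM ketoconazole as full inhibition.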

[2] = Confirmation and Secondary Assay for Modulators of Hemoglobin Beta Chain Splicing at IVS2 654 locus (AID 910);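 note: per-well total GFP intensity by laser scanning cytometry after 2-day treatment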
In short: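 HeLa cells stably carrying EGFP interrupted by mutant beta-globin IVS2-654 intron (CMV-driven) were treated with compound for 2 days at 37C; corrected splicing was scored as total peak GFP intensity per well (488 nm excitation, 500-520 nm emission).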

[3] = Confirmation and Secondary Assay for Modulators of Hemoglobin Beta Chain Splicing at IVS2 705 locus (AID 930);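 note: HeLa cells stably expressing the EGFP-705 splicing reporter; GFP fluorescence per well restored by corrected splicing of the IVS2-705 intron in EGFP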
In short: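 HeLa IVS2-705 EGFP reporter cells, 500/well, compound 2 d at 37C; correct splicing yields fluorescent EGFP. Control: 500 nM antisense PNA. Read-out: total peak GFP intensity.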

[4] = qHTS Assay for Lipid Storage Modulators (AID 1519; calls by dose curve); conditions: Drosophila S3 cells, BODIPY lipid droplet/cell ratio, laser cytometry, cells loaded with oleic acid; for activity change, negative = inhibition: at 57.5 µM (top of the series)
In short: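 Cells seeded at 5,000 per well were treated with compounds over a concentration series and loaded with oleic acid (400 uM, as added). Lipid droplet fluorescence (488 nm excitation, 500-530 nm channel) was read by laser-scanning cytometry and normalized to 20 uM Triacsin C.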

[5] = biological target: Ubiquitin carboxyl-terminal hydrolase 1 (Homo sapiens) (UniProt O94782); assay: Inhibitors of USP1/UAF1: Pilot qHTS (AID 504865);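 note: rhodamine fluorescence freed from ubiquitin-rhodamine substrate followed over time; top concentration of the series differs between compounds; nearly all actives have a fitted effect of over 35% in size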
Sequence of Ubiquitin carboxyl-terminal hydrolase 1 (Homo sapiens) (O94782 whole entry, looked up): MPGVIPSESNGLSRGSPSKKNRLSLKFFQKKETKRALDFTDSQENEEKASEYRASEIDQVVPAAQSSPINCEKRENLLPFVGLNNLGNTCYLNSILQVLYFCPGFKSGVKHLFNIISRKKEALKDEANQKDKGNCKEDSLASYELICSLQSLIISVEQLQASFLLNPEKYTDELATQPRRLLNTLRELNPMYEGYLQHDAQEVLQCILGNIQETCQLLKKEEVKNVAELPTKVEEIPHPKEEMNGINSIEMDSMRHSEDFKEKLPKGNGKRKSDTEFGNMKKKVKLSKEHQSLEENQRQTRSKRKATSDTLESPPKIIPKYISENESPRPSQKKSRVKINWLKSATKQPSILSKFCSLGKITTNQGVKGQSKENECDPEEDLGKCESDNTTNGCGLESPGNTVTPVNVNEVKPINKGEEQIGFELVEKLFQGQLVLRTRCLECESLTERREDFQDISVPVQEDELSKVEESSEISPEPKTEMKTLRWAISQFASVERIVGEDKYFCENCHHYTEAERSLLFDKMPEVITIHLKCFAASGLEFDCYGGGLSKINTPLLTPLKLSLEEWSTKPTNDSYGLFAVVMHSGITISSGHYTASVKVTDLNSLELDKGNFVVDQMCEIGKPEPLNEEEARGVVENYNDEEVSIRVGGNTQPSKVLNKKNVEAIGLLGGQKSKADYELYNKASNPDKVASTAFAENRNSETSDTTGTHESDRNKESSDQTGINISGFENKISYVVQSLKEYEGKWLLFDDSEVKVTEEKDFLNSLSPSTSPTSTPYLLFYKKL
In short: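 Enzyme-free wells gave the negative control, while test wells held 1nM USP1/UAF1 preincubated with compound for 15 min at room temperature. Ub-Rho at 150nM final started the reaction, and fluorescence at 480/540 nm was recorded kinetically.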

[6] = biological target: Cytochrome P450 3A4 (Homo sapiens) (UniProt P08684); assay: qHTS Assay for Activators of Cytochrome P450 3A4 (AID 885); note: nearly all actives have a fitted effect of over 65% in size
In short: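 Human CYP3A4 (20 nM) with Luciferin-PPXE at 25 uM (its KM) in 200 mM KPO4; 10 min compound preincubation, then NADPH regeneration and 60 min reaction at RT. Luciferin read by luminescence; normalized to 57 uM ketoconazole full inhibition.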

[7] = measured here: cell count channel max response
[8] = measured here: lipid channel max response

SMILES | Potency [1] | Potency [2] | Potency [3] | activity change, negative = inhibition [4] | max response [4, 7] [%] | max response [4, 8] [%] | Potency [5] | Potency [6]
OCC1O[C@@H](OC2C(O)C(CO)O[C@@]2(CO)O[C@@H]2OC(CO)C(O)C(O)C2O)C(O)C(O)C1O (some centres undefined) | inactive | inactive | inactive | 4.82% (inactive) | 0.0409 | 4.57 | inactive | 
COc1ccc(-c2cc(=O)c3c(O)c(OC)c(OC)c(OC)c3o2)cc1OC |  | inactive |  | -11% (inactive) | -6.36 | -17.8 | inactive | inactive
CC1=C(/C=C/C(C)=C/C=C/C(C)=C/C=C/C=C(C)/C=C/C=C(C)/C=C/C2=C(C)C(=O)C(O)CC2(C)C)C(C)(C)CC(O)C1=O (centres undefined) | inactive |  | inactive | 2.55% (inactive) | 25.7 | 27.4 | inactive | 
COc1cc(O)c(C)c(O)c1 |  | inactive | inactive | 1.69% (inactive) | 3.91 | 5.62 | inactive | inactive
CCOC(=O)c1c(C)cc(O)c(C=O)c1O |  | inactive | inactive | 7.6% (inactive) | -4.41 | 3.24 | inactive | inactive
CC(C)C1COc2cc3oc(=O)ccc3cc2O1 (centres undefined) | inactive |  | inactive | 9.84% (inactive) | 6 | 13.7 | inactive | 
COc1ccc(C(=O)c2ccc(O)cc2)c(O)c1O |  | inactive | inactive | 4.3% (inactive) | 2.91 | 8.25 | inactive | inactive
CC(=O)N1CCCC1C(=O)O (centres undefined) | inactive |  | inactive | 7.19% (inactive) | 1.45 | 9.22 | inactive | 
CCNC(=O)CCC(N)C(=O)O (centres undefined) | inactive |  | inactive | 2.77% (inactive) | 9.46 | 16.9 | inactive | 
COc1cc(OC)c2c(c1Cl)OC1(C2=O)C(O)=CC(=O)CC1C (centres undefined) | inactive |  | inactive | 0.55% (inactive) | -1.12 | 2.38 | inactive | 
COc1cc(O)c(C(=O)O)c(O)c1 | inactive |  | inactive | 4.12% (inactive) | 1.93 | 6.74 | inactive | 
NCC1OC(OC2C(N)CC(N)[C@@H](O)[C@@H]2OC2O[C@H](CO)[C@@H](O[C@@H]3OC(CN)C(O)C(O)C3N)C2O)C(N)C(O)C1O (some centres undefined) | inactive | inactive | inactive | 9.63% (inactive) | 15.6 | 30 | inactive | 
Cc1cc(O)cc(O)c1C(=O)O |  | inactive |  | 4.63% (inactive) | 10.6 | 18.2 | inactive | inactive
C=C1C(=O)OC2CC1C(OC(C)=O)CC(C)=CCCC(C)=CCC[C@@]2(C)O (some centres undefined) |  | inactive |  | -0.0283% (inactive) | 10.1 | 14.3 | inactive | inactive
NC(=O)c1ccc[n+]([C@@H]2OC(COP(=O)([O-])OP(=O)(O)OCC3OC(n4cnc5c(N)ncnc54)C(OP(=O)(O)O)C3O)C(O)C2O)c1 (some centres undefined) | inactive | inactive | inactive | 5.09% (inactive) | 9.14 | 18.1 | inactive | 
CNC1C(O)[C@@H]2OC(O[C@@H]3C(O)C(O)C(N)C[C@H]3N)C(N)C[C@H]2O[C@H]1O[C@@H]1OC(CO)C(N)C(O)C1O (some centres undefined) | inactive | inactive | inactive | 6.47% (inactive) | 16.9 | 24.6 | inactive | 
COc1ccccc1/C=C\C(=O)O | inactive | inactive | inactive | -2.1% (inactive) | 4.2 | 4.2 | inactive | 
CCOC(=O)c1c(C)cc(O)c(C)c1O | inactive | inactive | inactive | 6.04% (inactive) | 15.9 | 23.2 | inactive | 
COC(=O)/C(C)=C/CC12OC(C)(C)C3CC(C=C4C(=O)c5cc6c(c(CCC(C)(C)Cl)c5OC431)OC1(C)CCC(=C(C)C)C6C1)C2=O (centres undefined) | inactive | inactive | inactive | 14.1% (inactive) | 7.63 | 20.5 | inactive | 
COc1ccc(-c2coc3c(O)c(OC)ccc3c2=O)cc1 |  | inactive | inactive | 2.6% (inactive) | 25.3 | 28.5 | inactive | inactive
COc1c(O)cccc1O | inactive |  | inactive | 5.35% (inactive) | -1.6 | 5.81 | inactive | 
CC(=O)NC(CCC(=O)O)C(=O)O (centres undefined) | inactive | inactive | inactive | 11.4% (inactive) | 14.5 | 27.6 | inactive | 
C/C1=C/CC(C)(C)/C=C/C/C(C)=C/CC1 | inactive |  | inactive | 0.556% (inactive) | 16.1 | 16.9 | inactive | 
CO[C@]12CC(COC(=O)c3cncc(Br)c3)CN(C)[C@@H]1Cc1cn(C)c3cccc2c13 (some centres undefined) |  | inactive | inactive | 10.2% (inactive) | 10.9 | 29 | inactive | inactive
CC1=CC2C(C(C)C)CCC(C)(O)C2CC1 (centres undefined) | inactive |  | inactive | -0.741% (inactive) | -7.33 | -6.55 | inactive | 
O=C(NC1CCCCC1)NC1CCCCC1 |  | inactive | inactive | 9.61% (inactive) | 16.8 | 30.7 | inactive | inactive

SMILES | Potency [1] | Potency [2] | Potency [3] | activity change, negative = inhibition [4] | max response [4, 7] [%] | max response [4, 8] [%] | Potency [5] | Potency [6]
C[C@@H]1OC(OC2C(OC3CC[C@@]4(C)C5CC=C6C7CC(C)(C)CC[C@@]7(C(=O)O)CCC6(C)C5(C)CCC4[C@]3(C)CO)OCC(O)C2O)C(O)C(O)C1O (some centres undefined) | inactive |  | inactive | 3.66% (inactive) | 9.24 | 14.3 | inactive | 
C=CCSCC=C | inactive |  | inactive | 6.16% (inactive) | -10.4 | -1.96 | inactive | 
CC(=O)OC1CCC2(O)CC1(C)CCC1C2CC1(C)C (centres undefined) | inactive | inactive | inactive | 0.291% (inactive) | 16.4 | 18.1 | inactive | 
COC(=O)CC1C(C)(C)C2(O)OC34CC2C(=O)[C@@]1(C)C3CC[C@]1(C)C4=CC(=O)OC1c1ccoc1 (some centres undefined) |  | inactive | inactive | 4.29% (inactive) | -0.136 | 8.19 | inactive | inactive
COC(=O)CC1C(C)(C)C(OC(C)=O)C2CC3=C4CC(=O)OC(c5ccoc5)[C@]4(C)CCC3[C@@]1(C)C2=O (some centres undefined) |  | inactive | inactive | -5.96% (inactive) | 14.6 | 10 | inactive | inactive
CC1(C)C(O)C=C[C@@]2(C)C1CC(=O)O[C@@]1(C)C3=CC(=O)OC(c4ccoc4)[C@]3(C)CCC21 (some centres undefined) |  | inactive |  | 9.57% (inactive) | 1.87 | 14.6 | inactive | inactive
COc1cc(OC)c2c(=O)c(OC)c(-c3ccc(OC)c(OC)c3)oc2c1 |  | inactive | inactive | 1.54% (inactive) | 14.1 | 15.7 | inactive | inactive
O=C(O)c1cc2cc(Cl)ccc2[nH]1 | inactive |  | inactive | 4.59% (inactive) | 19.5 | 25.3 | inactive | 
Nc1ncnc2[nH]c(=O)[nH]c12 | inactive |  | inactive | 4.6% (inactive) | 1.75 | 6.43 | inactive | 
[N-]=[N+]=Nc1nc2c(N)ncnc2n1C1OC(CO)C(O)C1O (centres undefined) | inactive |  | inactive | -16.2% (inactive) | 12.5 | 1.58 | inactive | 
COc1ccc(-c2oc3cc(O[C@@H]4OC(CO)C(O)C(O)C4O)c(OC)c(O)c3c(=O)c2OC)cc1O (some centres undefined) |  | inactive | inactive | 2.95% (inactive) | -7.2 | -6.13 | inactive | inactive
C=C1CCC(=O)C(C)CCC2C1CC2(C)C (centres undefined) |  | inactive | inactive | 1.2% (inactive) | 13.1 | 14.5 | inactive | inactive
CC1(C)CC2C1CCC1(C)OC1CCC2(C)O (centres undefined) |  | inactive | inactive | -2.16% (inactive) | -0.415 | 2.87 | inactive | inactive
S=c1ccss1 |  | inactive | inactive | 7.62% (inactive) | 5.82 | 13.7 | inactive | inactive
CC1(C)CC[C@]2(C(=O)O)CC[C@@]3(C)C(=CCC4[C@@]5(C)CCC(O)[C@@](C)(CO)C5CC[C@@]43C)C2C1 (some centres undefined) |  | inactive | inactive | 1.32% (inactive) | 5.6 | 17.6 | inactive | inactive
COC(=O)C1OC(=O)C2O[C@@]23[C@]2(C)C(OC(C)=O)CC4C(C)(C)C(=O)CC[C@]4(C)C2CC[C@@]13C (some centres undefined) |  | inactive | inactive | -1.69% (inactive) | -0.434 | 4.55 | inactive | inactive
COC(=O)c1cc(OC)c(=O)c2c(OC)c(OC)ccc2c1 |  | inactive | inactive | 6.06% (inactive) | -2.75 | 7.78 | inactive | inactive
CC(=O)OC1CC2C(C)(C)C(O)C=C[C@@]2(C)C2CC[C@@]3(C)C(c4ccoc4)OC(=O)C4OC43[C@]12C (some centres undefined) |  | inactive | inactive | 8.59% (inactive) | 21.3 | 29.9 | inactive | inactive
CC(C)=CCOc1cc2oc(=O)ccc2cc1O |  | inactive | inactive | 12.4% (inactive) | -16.3 | -2.91 | inactive | inactive
CCOC(=O)C(Cc1ccc(O)cc1)NC(C)=O (centres undefined) |  | inactive | inactive | 7.38% (inactive) | 6.37 | 13.9 | inactive | inactive
C=C1CCC2C(CC2(C)C)C(=C)CC/C1=N/O (centres undefined) |  | inactive | inactive | 4.06% (inactive) | 4.09 | 9.2 | inactive | inactive
C#C[C@]1(O)CCC2C3CCC4=Cc5oncc5C[C@@]4(C)C3CC[C@@]21C (some centres undefined) |  | inactive | inactive | 9.19% (inactive) | 9.5 | 21.9 | inactive | inactive
CC(=O)OC1CC2C(C)(C)C(=O)[C@@H]3OC3[C@@]2(C)C2CC[C@]3(C)C(=CC(=O)OC3c3ccoc3)[C@]12C (some centres undefined) |  | inactive | inactive | 2.11% (inactive) | 18.2 | 25.7 | inactive | inactive
COc1cc(OC)c(C(C)=O)c(O)c1C |  | inactive | inactive | 17% (inactive) | 5.25 | 27.6 | inactive | inactive
CC(=O)OCC(=O)[C@]1(O)C(C)CC2C3CCC4=CC(=O)C=C[C@@]4(C)[C@]3(F)C(O)C[C@@]21C (some centres undefined) |  | inactive | inactive | -6.8% (inactive) | 9.77 | 2.72 | inactive | inactive
